Measured values published in PubChem BioAssay (NCI).
This is part of a sample that, as a whole, favours compounds with a hit. Of some 83,000 tested, about 20% had one in any assay.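 Negative percent growth values reflect cell death: -40 means 40% of the cells present at the start died, and -100 means all died.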 Calls of active or inactive are those of the source.

Test system: OVCAR-5 ovarian
Experiment: NCI-60 one-dose screen, 48 h (100 = growth as untreated, 0 = no growth, -100 = all killed)
Conditions: 10 µM unless noted
Procedure: Growth inhibition of the OVCAR-5 human tumor cell line is measured as a screen for anti-cancer activity. Cells are grown in 96 well plates and exposed to the test compound for 48 hours. Compounds are tested at a single concentration, which is 10^-5 M for most compounds. The reported endpoint is percent growth (GI% or GIPRCNT), where numbers from 0 - 100% represent growth inhibition, and numbers from -100% - 0 represent cell death. For example, a value of 40 represents 60% growth inhibition. A value of 0 means no net growth occurred over the course of the experiment. A value of -40 indicates 40% of cells at the beginning of the experiment died by the end of the experiment. A value of -100 means all cells are dead at the end of the experiment.
NCI-60 Human Tumor Cell Lines Screen was performed using the standard one-dose NCI protocol, which is described in more detail at https://dtp.cancer.gov/discovery_development/nci-60/default.htm.
Compounds with GIPRCNT values below 10 were considered active. Activity score was based on GIPRCNT using the following formula: […]
Score is 0 for GIPRCNT values of 100 or above, 50 for GIPRCNT values of 0, and 100 for GIPRCNT values of -100.

| Structure (SMILES) | growth |
| --- | --- |
| COc1ccc(C2=NN(C=O)C(c3ccc(OS(=O)(=O)c4ccc(C)cc4)c(OC)c3)C2)cc1 (stereo not given) | 89.9% (inactive) |
| O=c1cc(N2CCOCC2)oc2c(-c3ccc4c(c3)OCCO4)csc12 | 18.1% (inactive) |
| Cc1ccc(-c2cnc3sc4ccc(Cl)cc4n23)cc1 | 106% (inactive) |
| CC(=O)c1ccc(Nc2nc(Cl)nc(Oc3c(Cl)cccc3Cl)n2)cc1 | 105% (inactive) |
| O=C1C=CC(=O)N1CO | 101% (inactive) |
| COCCn1c(Nc2ccc(C(=O)NO)cc2)nc2ccccc21 | 47.4% (inactive) |
| CN(C)CCOc1nc2c3ccncc3cc(-c3cccc(Cl)c3)c2c2cnccc12 | 58.8% (inactive) |
| Cc1cc(C#Cc2ccccc2)ccc1-n1c(/C=C/c2ccc(F)cc2)nc2ccccc2c1=O | 106% (inactive) |
| OC(c1cc2c(Cl)cc(Cl)cc2c2cc(C(F)(F)F)ccc12)C1CCCCN1 (stereo not given) | -78.5% (active) |
| c1ccc(C(CC2=NCCCN2)c2ccccc2)cc1 | 95.9% (inactive) |
| Cc1n(Cc2ccc3ccccc3n2)cc[n+]1Cc1ccc2ccccc2n1 | 83.4% (inactive) |
| COc1ccc(/C=C2\Cc3c(Br)cccc3C2=O)c(OC)c1 | 85.3% (inactive) |
| O=C(Nc1ccccc1)C(CCCCN1C(=O)c2ccccc2C1=O)N1C(=O)c2ccccc2C1=O (stereo not given) | 103% (inactive) |
| Cc1cc2nc3c(=O)[nH]c(=O)nc-3n(CC=O)c2cc1C | 96.2% (inactive) |
| COC(=O)c1cc2oc(/C=N/NC(=O)c3cc4oc(-c5cccc(C(F)(F)F)c5)cc4[nH]3)cc2n1Cc1ccccc1 | 107% (inactive) |
| O=C1Cc2c([nH]c3ccc([N+](=O)[O-])cc23)-c2ccccc2N1 | 12.3% (inactive) |
| N#Cc1nc(-c2cccc(Br)c2)cc(-c2ccc(Nc3nc(N4CCCCC4)nc(N4CCCCC4)n3)cc2)c1N | 9.23% (active) |
| Cc1ccc(O)c(Cc2ccccc2)c1 | 104% (inactive) |
| CCCCN(CCCC)CCC(=O)c1ccc(OC)c2ccccc12 | 102% (inactive) |
| C#CC[C@@H]1C[C@]2(C)[C@H]3CC=C4[C@H]5[C@@H](C)[C@H](C)CC[C@]5(C(=O)NCCCN5CCN(CCCN)CC5)CC[C@@]4(C)[C@]3(C)CC[C@H]2C(C)(C)[C@H]1OC(C)=O | 29.4% (inactive) |

| Structure (SMILES) | growth |
| --- | --- |
| CC1=NOCC(=O)N1 | 95.3% (inactive) |
| O=c1c2sc3ncc(Cl)cc3c2nnn1-c1cccc(Cl)c1 | 86.2% (inactive) |
| NC(=O)Nc1ccc2ncnc(Nc3cccc(O)c3)c2c1 | 98.1% (inactive) |
| Cc1ccc(NC(=O)Cn2nncc2CN2C(=O)CSC2=O)cc1C | 112% (inactive) |
| O=C(O)C1[S][Sb]([CH](C(=O)O)[CH](C(=O)O)[Sb]2[S]C(C(=O)O)C(C(=O)O)[S]2)[S]C1C(=O)O (stereo not given) | 118% (inactive) |
| COc1cc(/C=C/C(=O)c2ccc(NC(=O)CSc3nnc(-c4ccc(Cl)cc4)n3-c3ccccc3)cc2)cc(OC)c1OC | 128% (inactive) |
| Nc1nc2ccc([C@@H]3Nc4ccc5[nH]ncc5c4[C@H]4[C@H]5CCC(C5)[C@H]43)cc2s1 | 21.3% (inactive) |
| C/C(CC(=O)NNc1ccc([N+](=O)[O-])cc1)=N\Nc1ccc([N+](=O)[O-])cc1 | 48.8% (inactive) |
| COc1ccc(/C=c2\c(=O)n(-c3ccccc3)c3nn4c(n23)=NNC42CCCCC2)cc1 | 113% (inactive) |
| CC1(C)CC[C@]2(C(=O)N3CCNCC3)CC[C@]3(C)C(=CC[C@@H]4[C@@]5(C)CCC(=O)C(C)(C)[C@@H]5CC[C@]43C)[C@@H]2C1 | 109% (inactive) |
| ClCc1cccc(CSc2ncnc3c2ncn3Cc2cccc(CCl)c2)c1 | 116% (inactive) |
| CCCCCCCCCCCC1=NC(C)(C)CN1C(C)(C)CO | 73.2% (inactive) |
| CC(C)c1ccc(Cn2ccc3c4c(N)nc(NC5CC5)nc4ccc32)cc1 | -85.9% (active) |
| Nc1c(C(=O)Nc2cccc(Cl)c2)sc2ncc(Br)cc12 | 84.1% (inactive) |
| Fc1ccc2nc(-c3ccc(-c4noc(-c5ccc(Cl)cc5)n4)cc3)[nH]c2c1 | 113% (inactive) |
| CC(=O)N[C@@H](CCC(N)=O)C(=O)O | 111% (inactive) |
| N#Cc1c(N)c(C(=O)c2ccc3c(c2)OCCO3)n2c1CCCC2 | 57.9% (inactive) |
| CC1=NC(c2ccc(Cl)cc2)C2=C(N1)/C(=C/c1ccc(Cl)cc1)CCC2 (stereo not given) | 114% (inactive) |
| CC(C)NC(=O)OCC#CCOC(=O)NC(C)C | 110% (inactive) |
| COc1ccc(C2CC(c3ccc(Nc4ccnc5cc(Cl)ccc45)cc3)=NN2c2ccccc2)cc1 (stereo not given) | 86.2% (inactive) |
